Measured values taken from PubChem BioAssay AID588853 (National Center for Advancing Translational Sciences (NCATS), 2011).
Active and inactive are the calls of the source.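 How the source made its calls: active means glucocerebrosidase seen by eye moving to lysosomes in immunostained patient skin cells after 5 µM compound; inconclusive means microscope result judged unclear; inactive means no movement seen.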

Molecular target: Lysosomal acid glucosylceramidase (Homo sapiens) (UniProt P04062)
Assay: qHTS for Activators of Human Glucocerebrosidase as a Potential Chaperone Treatment of Gaucher Disease: Fibroblast Translocation
Conditions: Gaucher patient fibroblasts, GCase lysosomal translocation, immunofluorescence
Source text: Glucocerebrosidase (GCase) catalyzes the hydrolysis of beta-glucocerebroside to glucose and ceramide in lysosomes. Mutations in the glucocerebrosidase gene result in Gaucher disease, an autosomal recessive lysosomal storage disorder. Many of the mutations encountered in patients with Gaucher disease are missense alterations that may cause misfolding, decreased stability and/or mistrafficking of this lysosomal protein. […] However, the enhancement of enzyme activity by the chaperone action of an enzyme inhibitor must be balanced against the direct inhibition of the enzyme. An enzyme activator could also function as a chaperone by binding to the enzyme and helping to correct its misfolding and mistrafficking. Activators for GCase have not yet been identified, and they may have better therapeutic potential than inhibitors. Therefore the discovery and development of chemical activators may provide a new strategy for the chaperone therapy. The probe that has been identified was tested in a chaperone translocation experiment in human fibroblasts. This assay attempts to quantitate translocated glucocerebrosidase protein in patient-derived fibroblasts following extended compound incubation. The fibroblasts tested in this experiment were homozygous either for N370S glucocerebrosidase or wildtype GCase. NIH Chemical Genomics Center [NCGC] […]

Sequence of Lysosomal acid glucosylceramidase (Homo sapiens) (P04062 whole entry N409S): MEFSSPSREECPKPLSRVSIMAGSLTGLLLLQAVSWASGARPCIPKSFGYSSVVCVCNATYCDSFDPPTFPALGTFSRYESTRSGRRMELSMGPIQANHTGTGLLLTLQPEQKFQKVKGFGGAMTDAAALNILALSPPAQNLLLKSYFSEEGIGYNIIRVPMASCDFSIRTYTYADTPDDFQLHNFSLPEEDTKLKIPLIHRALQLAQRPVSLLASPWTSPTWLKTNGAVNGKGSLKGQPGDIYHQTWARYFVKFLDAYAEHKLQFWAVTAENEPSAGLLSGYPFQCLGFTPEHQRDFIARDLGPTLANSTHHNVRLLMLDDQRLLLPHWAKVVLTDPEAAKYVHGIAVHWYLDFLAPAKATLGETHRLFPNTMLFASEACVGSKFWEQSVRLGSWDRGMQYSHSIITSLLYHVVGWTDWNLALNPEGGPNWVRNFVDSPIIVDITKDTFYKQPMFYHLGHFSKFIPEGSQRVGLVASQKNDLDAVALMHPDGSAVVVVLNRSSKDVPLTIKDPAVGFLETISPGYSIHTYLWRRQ

Row | SMILES | outcome
1 | C#Cc1ccc(NC(=O)c2cnn3c(C)cc(C)nc23)cc1 | active; yes
2 | CN(C(=O)CNC(=O)c1ccccc1OCC(=O)Nc1ccc(Br)cc1)c1ccccc1 | active; yes
